Results filed as inconclusive are left out. Active and inactive are the calls of the source. Calls follow the shape of the full dose curve.
Molecular target: Retinoic acid receptor RXR-alpha (Homo sapiens) (UniProt P19793)
Assay: qHTS assay for small molecule agonists of retinoid X receptor alpha signaling (AID 588544)
Conditions: HEK293T RXRa-UAS-bla, beta-lactamase reporter, 18 h; series mostly up to 76.7 µM; activation: at the top concentration
Excerpt: NIH Chemical Genomics Center [NCGC] U.S. Environmental Protection Agency [EPA] National Institutes of Environmental Health Sciences [NIEHS] National Toxicology Program [NTP] NCGC Assay Overview The Retinoid X receptor (RXR), a nuclear hormone receptor is expressed in liver, spleen, placenta, epidermis, central nervous system. These receptors are able to form homo and heterodimers with other nuclear receptors and due to this heterodimerizing ability, RXR functions as master regulators producing diverse physiological effects. Three subtypes of RXR exist; alpha, beta and gamma. Retinoid X receptor alpha (RXR-alpha) has potential roles in metabolic signaling pathways, skin alopecia, dermal cysts, cardiac development, insulin sensitization etc. Therefore screening environmental chemicals on RXR-alpha signaling can be used for the studies focused on such therapeutic applications.
NCGC Assay Protocol Summary Using a beta-lactamase reporter-gene under control of Retinoid X receptor--alpha (RXR-alpha) response element, a cell-based assay [GeneBLAzer (RXR-alpha -UAS-bla assay developed by Invitrogen] was used to measure RXR-alpha ligands signaling. GeneBLAzer RXR-alpha -UAS-bla HEK293T cells were used with assay medium containing 2% charcoal-stripped FBS. The assay was performed in clear bottom black Greiner 1536-well plates. 9-cis-retinoic acid was used in the screen as the positive control. Library compounds were measured for their ability to stimulate the reporter gene activity. Compounds were screened in a titration series in 1536-well format. The fluorescence intensity (405 nm excitation, 460/530 nm emission) was measured using an EnVision plate reader. Data was normalized relative to 9-cis-retinoic acid control (500 nM, 100%), and DMSO only wells (basal, 0%). Concentration-response titration points for each compound were fitted to the Hill equation yielding concentrations of half-maximal stimulation (EC50) and maximal response (efficacy) values. qHTS protocol for RXR-alpha beta-lactamase assay in agonist mode [Step] [Parameter] [Value] [Description] 1. Reagent; 6 uL; 2500 cells/well 2. Incubation; 37 C for 4 hrs 3. Compounds; 23 nL; 0.59 nM to 92 uM 4. Controls (9-cis-retinoic acid); 23 nL, - One column with dose response, start 38 uM, 1:3 dilutions in duplicates - Final concentrations of 500 nM and 50 nM in two columns 5. Incubation; 37 C for 18 hrs 6. Detection reagent; 1 uL of CCF4-dye 7. Incubation; RT for 2 hrs 8. Detection; Fluorescence; Envision plate reader

Sequence of Retinoic acid receptor RXR-alpha (Homo sapiens) (P19793 whole entry, looked up): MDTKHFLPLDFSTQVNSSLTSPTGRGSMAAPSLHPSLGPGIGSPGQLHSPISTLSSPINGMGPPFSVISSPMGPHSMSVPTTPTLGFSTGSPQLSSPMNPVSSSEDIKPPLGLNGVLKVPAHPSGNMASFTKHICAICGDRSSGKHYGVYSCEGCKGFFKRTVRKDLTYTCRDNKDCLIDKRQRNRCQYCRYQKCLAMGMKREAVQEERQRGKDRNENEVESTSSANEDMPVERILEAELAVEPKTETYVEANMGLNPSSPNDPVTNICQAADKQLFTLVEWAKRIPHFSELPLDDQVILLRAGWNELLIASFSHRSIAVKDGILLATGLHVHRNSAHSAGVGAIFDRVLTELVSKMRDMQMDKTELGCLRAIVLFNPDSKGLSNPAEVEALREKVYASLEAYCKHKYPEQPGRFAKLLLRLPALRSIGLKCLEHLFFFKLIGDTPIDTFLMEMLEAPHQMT

| SMILES | activation | Potency |
| --- | --- | --- |
| Nc1cccc2c(N)cccc12 | 0.799% (inactive) |  |
| COc1cc(C=O)ccc1O | -9.66% (inactive) |  |
| O=C(c1ccccc1)c1ccccc1 |  | inactive |
| O=C(Oc1ccccc1)c1cccc(C(=O)Oc2ccccc2)c1 | -23% (inactive) |  |
| OCCOCCN1CCN(C(c2ccccc2)c2ccc(Cl)cc2)CC1 (centres undefined) | -23% (inactive) |  |
| CC(C)C(C)(C)C(C)(C)C(C)(C)S |  | inactive |
| CN1C(=O)c2ccccc2C1=O | 21% (inactive) |  |
| CCCCC(CC)COC(=O)c1ccccc1C(=O)O (centres undefined) |  | inactive |
| Nc1ccc(O)cc1 | -12.3% (inactive) |  |
| c1ccc2occc2c1 | 6.27% (inactive) |  |
| Cc1cc(C(C)(C)C)c(O)c(C(C)(C)C)c1 |  | 17.8 µM (active) |
| Cc1ccc(O)cc1 | 1.81% (inactive) |  |
| Cc1ncc(CO)c(CO)c1O | 8.65% (inactive) |  |
| OCc1c[nH]c2ccccc12 | -11.4% (inactive) |  |
| CCCC(=O)c1cc(O)c(O)cc1O | 3.05% (inactive) |  |
| COC(=O)c1c(Cl)c(Cl)c(C(=O)OC)c(Cl)c1Cl | -8.97% (inactive) |  |
| Brc1ccccc1-c1ccccc1 | -2.3% (inactive) |  |
| C1=CC2C3C=CC(C3)C2C1 (centres undefined) | -2.65% (inactive) |  |
| CCCCCCCCCCCCCCCC[n+]1ccccc1 | -7.41% (inactive) |  |
